# Assay outcomes deposited in PubChem by National Center for Advancing Translational Sciences (NCATS).
# Only some compounds are listed: those with a hit (about 21% of all), similar ones and a draw of the others.
# Pf growth 48h: inhibits P. falciparum growth in the first generation, 48 h. P. falciparum luciferase growth in erythrocytes, 48 h. Potency, µM (series often up to 28.7 µM), inactives show at the top dose activity change, negative = inhibition, actives largely listed as inhibitors. 310,000 tested, 5.9% active; also: potency is read from the fitted curve at half-maximal effect; % is scaled to controls: 0 for no effect and ±100 for the full control effect
#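 Luciferase-expressing P. falciparum in infected erythrocytes (2% hematocrit, 0.1% parasitemia final) in RPMI 1640/0.5% Albumax were exposed to compound for 48 hours at 37 C, 5% CO2; growth read as luminescence.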
# Pf growth 96h: P. falciparum growth inhibition at 96 hours. P. falciparum luciferase reporter growth, 96 h. Potency, µM (top dose mostly 28.7 µM), for the others: at the highest dose activity change, negative = inhibition, actives largely listed as inhibitors. 320,000 tested, 6.9% active; also: potency is read from the fitted curve at half-maximal effect; % is scaled to controls: 0 for no effect and ±100 for the full control effect
#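 Plates of compound plus infected erythrocytes (2% hematocrit, 0.05% parasitemia final) incubate 96 hours, 37 C, 5% CO2. Detection reagent added; reduced luminescence from the parasites' luciferase reporter flags inhibition.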
# Sm TGR block: blocks Schistosoma mansoni thioredoxin glutathione reductase; purified TGR, DTNB reduction, TNB absorbance 405 nm; Potency, µM (doses to about 114 µM), inactives show top-dose activity change, negative = inhibition, most hits filed as inhibitors; 360,000 tested, 3% active; AID 485364; also: potency is read from the fitted curve at half-maximal effect; % is scaled to controls: 0 for no effect and ±100 for the full control effect; nearly all actives have a fitted effect of over 60% in size
#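 Kinetic colorimetric format: TGR-catalysed, NADPH-driven DTNB reduction monitored via TNB absorbance. Enzyme dispensed at 20 nM; compound exposure 15 min at room temperature before reaction start.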
# Shiga inhibitor: Shiga toxin inhibition; AID 2315; inhibition, % at 38.7 µM; Vero cells, Shiga toxin protein synthesis inhibition reporter; 290,000 tested, 9.2% active; in the data active = inhibition mostly above about 28%, no sharp cut-off; inactive = mostly below about 43%; also: 0% is about no effect
# CHX counter: counter-screen for Shiga toxin inhibitors: cycloheximide protein synthesis inhibition | cell reporter, cycloheximide protein synthesis inhibition counterscreen | 300,000 tested, 12% active | AID 2314 | max response, %; in the data active = max response mostly above about 13%, no sharp cut-off; inactive = mostly below about 14%; also: read at 38.3 µM for the half of the compounds with a filed dose; 0% is about no effect
# NS1 inh: blocks influenza NS1 protein function. Potency, µM (highest dose often 46.1 µM), inactives show at the highest dose activity, positive = more growth. 270,000 tested, 0.4% active. AID 2326; calls by dose curve; also: potency is read from the fitted curve at half-maximal effect; actives are rising curves; nearly all actives have a fitted effect of over 50% in size
#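 In this qHTS, NS1 from influenza A is expressed in budding yeast, where it slows growth. Cells are switched from glucose to 2% galactose medium (pH 6.0, -URA), treated with compound, and growth recovery is read at OD600.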
# Numbers without * were called inactive; i = inactive; ? = inconclusive; · = no result shown; [ ] = remark or other dose. Unless noted, calls follow the shape of the dose curve; as a rule, active = well fitted curve in the direction sought with a large enough effect; inconclusive = small, poorly fitted or top-dose-only effect, or another doubt; inactive = no such curve, though single readings can be large; an effect the other way counts as inactive or inconclusive.
SMILES,Pf growth 48h,Pf growth 96h,Sm TGR block,Shiga inhibitor,CHX counter,NS1 inh
Cc1ccc(/C=C/C(=O)O)cc1S(=O)(=O)NCc1cccnc1,7%,19%,22µM*,12,-1,2%
CCc1ccc(S(=O)(=O)c2nnn3c2nc(NCc2ccccc2)c2cc(Cl)ccc23)cc1,·,·,6%,·,·,·
CS(=O)(=O)c1ccc2nc(NC(=O)Nc3cccc(Cl)c3)sc2c1,?,?,-12%,107*,31*,27%
CC1(C)CC(=O)c2c(Cc3ccccc3)noc2C1,5%,21%,21%,32,13,·
COc1ccc(N(CC(=O)NC2CCCCC2)C(=O)CCCC(=O)Nc2ccccn2)cc1,?,-21%,5%,-4,-6,4%
Cc1ccc2nc(-c3ccccc3O)c(Nc3ccc4c(c3)OCCO4)n2c1,12µM*,12µM*,-10%,-5,-3,19%
O=c1[nH]c(-c2ccccn2)nc2sc(-c3ccccc3)cc12,62%,?,1%,118*,49*,·
COc1ccc(Nc2nc(-c3sc(N)nc3C)cs2)cc1,-77%,-26%,3%,56*,25*,?
Cc1ccc(C)c(OCC(=O)O/N=C(\N)c2cccnc2)c1,?,11%,13%,49,19*,-38%
COc1ccc(OC)c(NC(=S)NN2CCOCC2)c1,26%,30%,-4%,-3,2,12%
CC1=C(C(=O)Nc2ccccc2)C(c2ccncc2)n2nc(SCc3ccccc3F)nc2N1 (stereo not given),·,·,1%,·,·,·
O=C(Nc1ccccc1N1CCN(C(=O)c2ccccc2)CC1)c1ccc(Br)o1,0%,9.3µM*,-10%,-19,-3,-66%
CCOC(=O)N1CCc2c(sc(NCc3cccc(F)c3)c2C(=O)Nc2ccc(OC)cc2OC)C1,·,·,-15%,·,·,·
NC(=O)[C@@H]1CCCN1C(=O)c1ccc2nc(Cc3ccccc3F)oc2c1,11%,-26%,5%,16,8,7%
Cn1c(SCC(=O)N2CCCCC2)nnc1-c1ccc(S(=O)(=O)N2CCOCC2)cc1,-1%,13µM*,5%,-19,-1,-3%
CCOC(=O)c1c(-c2ccc(C)o2)csc1NC(=O)CSc1nncs1,10µM*,31%,4.5µM*,-13,2,-51%
COc1ccc(CNC(=O)c2ccc(CNS(=O)(=O)c3ccc(F)cc3)cc2)cc1,·,·,26%,·,·,·
OCC1(CC2CCCCO2)CCN(C/C=C/c2ccccc2)CC1 (stereo not given),5.2µM*,-15%,1%,6,-2,6%
Nc1nc2nccc(-c3ccc(Cl)cc3)n2n1,?,·,-4%,42*,44*,-236%
O=C(CSc1nccn1Cc1ccccc1)Nc1ccc2c(c1)OCCO2,·,·,0%,·,·,·
Cc1cc2ncn(CCOc3ccccc3C#N)c2cc1C,?,13µM*,-9%,-2,18,-39%
Cc1cc(/C=C(\C#N)C(=O)NCc2cccs2)c(C)n1-c1ccccc1F,25%,111%,7%,80*,52*,5%
Cc1cc(C)cc(NS(=O)(=O)c2ccc(N3CCCCS3(=O)=O)cc2)c1,·,·,-4%,·,·,·
Cc1ccc(CNC(=O)C2CCCN(S(=O)(=O)c3cccc4nsnc34)C2)cc1 (stereo not given),·,·,3%,·,·,·
N#Cc1ccccc1CSc1ccc(-c2nc3ccccc3[nH]2)cn1,?,?,1%,79*,47*,23%
SMILES,Pf growth 48h,Pf growth 96h,Sm TGR block,Shiga inhibitor,CHX counter,NS1 inh
C=CCN(C(=O)CCS(=O)(=O)c1cccc2nsnc12)c1ccccc1,-13%,-2%,25µM*,10,-5,-3%
Fc1ccc(NC(=S)NC23CN4CN(CN(C4)C2)C3)cc1,7%,43%,1%,-10,-6,13%
O=C(COc1coc(CN2CCN(c3ccccc3)CC2)cc1=O)Nc1cccc(F)c1,5%,?,-2%,·,·,·
N#C/C(=C/c1ccc(-c2ccc(S(N)(=O)=O)cc2)o1)C(=O)Nc1ccccc1,-22%,?,-5%,-15,-2,23%
O=c1[nH]c(S)c(/C=C2\C=Nc3ccccc32)s1,-13%,-23%,?,0,10,-4%
COc1ccc(CNC(=O)C(=O)NCC(c2ccco2)S(=O)(=O)c2cccs2)cc1 (stereo not given),·,·,18µM*,·,·,·
COc1ccc(/C=C/c2nnc(NC(=O)c3ccco3)s2)cc1,4%,-3%,-1%,41,9,-3%
Cc1ccc(CN2C(=O)c3ccccc3Sc3ccc(C(=O)N4CCOCC4)cc32)cc1,·,·,1%,·,·,·
O=S(=O)(c1ccc2nc(N3CCN(c4ccc(F)cc4)CC3)ccc2c1)N1CCCCC1,3%,13µM*,-5%,-3,-1,7%
CCOC(=O)c1sc(=N)n(-c2ccc(OC)cc2)c1C,49%,7%,3%,102,28*,-10%
CN(C)S(=O)(=O)c1cccc(NC(=O)c2ccc3c(c2)OCCO3)c1,57%,-5%,-11%,·,·,·
COc1ccc(-n2c(C)cc(/C=C(\C#N)C(=O)NCc3ccco3)c2C)cc1,4.7µM*,?,-7%,51*,47*,6%
CCSc1nnc(NC(=O)C2Cc3ccccc3CN2C(=O)c2ccco2)s1 (stereo not given),-28%,23%,32µM*,56,15,1%
Cc1ccc(NC(=O)Nc2ccc([N+](=O)[O-])cc2)nc1,12%,76%,33%,22,7,·
Cc1ccc(NC(=O)N2CCC(c3nc4c(nnn4Cc4cccc(Cl)c4)c(=O)[nH]3)CC2)cc1,13µM*,0.029µM*,0%,1,1,18%
Clc1ccc(Cl)c2sc(N3CCOCC3)nc12,·,·,·,·,·,-3%
Cc1ccc(S(=O)(=O)N2CCCC2CNC(=O)c2ccc3c(c2)OCO3)cc1 (stereo not given),?,15µM*,-7%,·,·,·
NC(=O)c1nsc(C(=O)N(c2ccc(F)cc2)C(C(=O)NCC2CCCO2)c2c[nH]c3ccccc23)c1N (stereo not given),?,?,25µM*,23,-3,9%
Cc1ccc(Cn2cc(C(=O)c3ccc(F)cc3)c(=O)c3cc4c(cc32)OCCO4)cc1,-25%,12µM*,2%,0,-3,3%
CC(C)CN(C(=O)/C=C/c1nc2ccccc2s1)C1CCS(=O)(=O)C1 (stereo not given),?,7.4µM*,-21%,·,·,·
COc1cc(O)cc(O)c1,-15%,?,·,·,·,·
COc1cccc(-c2nc3ccc(C(=O)NC(C)Cc4cccnc4)cc3o2)c1 (stereo not given),57%,17%,2%,28*,29*,-6%
CCOc1ccccc1N1CC(C(=O)Nc2ccc(S(=O)(=O)N3CCCCC3)cc2)CC1=O (stereo not given),-4%,?,0%,·,·,·
Cc1cc(C(=O)COC(=O)c2ccc(O)cc2)c(C)n1CC1COc2ccccc2O1 (stereo not given),?,13µM*,3%,12,0,17%
CC1C(=NO)C(C)C(c2ccccc2)NC1c1ccccc1 (stereo not given),-36%,·,-11%,51,1,-2%
COc1ccc(NC2C[C@H]3CCCC(=O)N4CC[C@@H](C2)[C@@H]34)cc1 (stereo not given in full),·,·,·,i,-1,·
CCOc1ccc(NC(=O)N2CCc3ccccc3C2)cc1,50%,?,-14%,58*,48*,-16%
CC1Cc2ccccc2N1C(=S)Nc1ccc(S(N)(=O)=O)cc1 (stereo not given),4%,-12%,-34%,14,-1,-43%
O=C(CSc1nc(-c2cccs2)cc(C(F)(F)F)n1)NCc1ccccc1,0%,·,-13%,-6,-2,-5%
CCCNCc1nnc(-c2ccccc2Cl)o1,28%,25%,-1%,32,7,-1%
